Laboratory results taken from PubChem BioAssay AID1851 (National Center for Advancing Translational Sciences (NCATS), 2009).
About 2,600 (16%) of roughly 16,000 compounds were called active. Inconclusive results (about 20%) are left out. Calls follow the shape of the dose curve; as a rule, active = well fitted curve in the direction sought with a large enough effect; inconclusive = small, poorly fitted or top-dose-only effect, or effect the other way; inactive = no such curve, though single readings can be large or run the other way. These entries were drawn from the full list.

Biological target: Cytochrome P450 2D6 (Homo sapiens) (UniProt P10635)
Sequence (P10635 whole entry, looked up): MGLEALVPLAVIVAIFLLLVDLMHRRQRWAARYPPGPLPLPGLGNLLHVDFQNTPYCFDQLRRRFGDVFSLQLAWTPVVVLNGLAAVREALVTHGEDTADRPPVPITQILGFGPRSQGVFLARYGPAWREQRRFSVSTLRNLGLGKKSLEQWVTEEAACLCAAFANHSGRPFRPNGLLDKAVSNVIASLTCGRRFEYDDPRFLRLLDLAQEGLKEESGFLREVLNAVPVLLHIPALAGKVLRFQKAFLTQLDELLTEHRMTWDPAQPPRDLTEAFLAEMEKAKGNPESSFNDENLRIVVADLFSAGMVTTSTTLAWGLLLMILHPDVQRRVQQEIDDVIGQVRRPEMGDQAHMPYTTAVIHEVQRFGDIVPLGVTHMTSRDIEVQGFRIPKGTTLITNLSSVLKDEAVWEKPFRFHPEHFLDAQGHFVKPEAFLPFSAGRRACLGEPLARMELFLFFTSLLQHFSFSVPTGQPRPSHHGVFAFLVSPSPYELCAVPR
Test: Cytochrome panel assay with activity outcomes
Conditions: recombinant CYP, pro-luciferin dealkylation, luminescence, p450-cyp2d6; series mostly up to 57.1 µM; activity, negative = inhibition: at the top concentration
% is scaled to controls: 0 for no effect and ±100 for the full control effect.

Structure (SMILES)	AC50	activity, negative = inhibition
CCc1cc2cc(C)c(C)cc2nc1SCC(=O)NNC(=O)c1ccco1	–	15.9% (inactive)
Cc1nn(C(C)(C)C)c(OC(=O)c2ccco2)c1Sc1ccccc1	–	-16.8% (inactive)
Cc1sc(NC(=O)c2ccco2)c(C(c2ccncc2)N2CCOCC2)c1C (stereo unspecified)	–	-27% (inactive)
COC(=O)C/C=C\[C@@H](C)[C@@H](/C=N\O[C@@H](C)c1cc(-c2c(C)cc(C)cc2C)no1)OC	–	-10.8% [at 11.4 µM] (inactive)
COCCNc1nc(-c2ccccc2Cl)nc2ccccc12	–	0.886% (inactive)
Clc1ccc2c(NCCNC3CCCCC3)ccnc2c1	3.16 µM (active)	–
CCOC(=O)c1c(NC(=O)CCC(=O)N2CCOCC2)sc2c1CC(C)(C)OC2	–	-6.11% (inactive)
Cc1noc(NS(=O)(=O)c2ccc(NC(=O)CC34CC5CC(CC(Br)(C5)C3)C4)cc2)c1C	–	13% (inactive)
Cc1cccc(Oc2coc3cc(OC(=O)c4cccs4)ccc3c2=O)c1	–	-22.9% (inactive)
CCc1ccc(NC(=O)CS(=O)CC(=O)NCCCc2ccccc2)cc1 (stereo unspecified)	–	-22.8% (inactive)
Cc1cccc(CNc2ccnc(-c3ccc(C(=O)N(C)C)cc3)n2)c1	–	-6.1% (inactive)
CSc1ccc(Cl)c(C(=O)NCCOc2cc(C)ccc2C(C)C)c1	11.2 µM (active)	–
O=c1[nH]ncn2cccc12	–	1.89% (inactive)
Cc1ccc(SC(C)C(=O)NCc2cccnc2)cc1 (stereo unspecified)	–	-6.56% (inactive)
CCN(CC)CCN1C(=O)C(=O)/C(=C(/O)c2ccc(OC)cc2)C1c1cccs1 (stereo unspecified)	14.1 µM (active)	–
Cc1ccc(C2=Nc3ccccc3S[C@@H](c3cccc([N+](=O)[O-])c3)C2)cc1	–	4.11% [at 11.4 µM] (inactive)

Structure (SMILES)	AC50	activity, negative = inhibition
COc1ccccc1N(CC(=O)NCC1CCCO1)C(=O)CNS(=O)(=O)c1ccc(C)cc1 (stereo unspecified)	–	-4.47% (inactive)
Cn1c(=O)c(-c2cccs2)nc2cnc(Oc3ccccc3)nc21	–	1.93% (inactive)
COc1ccc(-n2c(=O)c(C)nc3cnc(OC)nc32)cc1	–	6.93% (inactive)
O=c1cnc2cncnc2n1Cc1ccccc1	–	-8.52% (inactive)
O=C(Nc1cccn(Cc2c(Cl)cccc2Cl)c1=O)c1ccc(Cl)cc1Cl	–	12% (inactive)
O=C(/C=C\c1ccc2c(c1)OCO2)c1ccc(F)cc1	2 µM (active)	–
O=c1nc(N2CCOCC2)ccn1-c1nc(-c2ccccc2)oc1-c1ccccc1	–	-8.85% (inactive)
CN(C)c1ccc(-c2nc(NCCc3cnc[nH]3)c3ccccc3n2)cc1	7.94 µM (active)	–
CN(Cc1cc(Br)cc(Br)c1O)Cc1c(O)ccc2ccccc12	1.58 µM (active)	–
C=CC1=C(C(=O)O)N2C(=O)[C@@H](NC(=O)/C(=N\OCC(=O)O)c3csc(N)n3)[C@@H]2SC1	–	-1.18% [at 25.6 µM] (inactive)
CNc1cc(-c2ccccc2CN(C)C)ncn1	0.631 µM (active)	–
c1ccc(Oc2cc(-c3ccccc3)ncn2)cc1	inactive	–
Cc1nc2ccc(NC(=O)Nc3ccnc4cccnc34)cc2o1	10 µM (active)	–
C[N+](C)(CCCCCC[N+](C)(C)CCCN1C(=O)c2cccc3cccc(c23)C1=O)CCCN1C(=O)c2cccc3cccc(c23)C1=O	–	-5.79% (inactive)
CCCn1c(C)nc2c(c1=O)c1nc3ccccc3nc1n2CCC1=CCCCC1	–	-23.2% (inactive)
